{
  "source": "the supplement of paper PMC9399229",
  "note": "In all, about 1,900 compounds were measured (“relative cell viability (CellTiter-Glo), compound plus cabozantinib, relative to the cabozantinib arm (arm median 1.05; reference not stated)”: median about 1.1, lowest 2% from about 0.15 on). Shown is part of a subset that was picked to be rich in the lowest values.",
  "data": [
    {"test_system": "Hep3B", "assay": "relative cell viability (CellTiter-Glo), compound plus cabozantinib, relative to the cabozantinib arm (arm median 1.05; reference not stated) (fraction); higher = more viable cells (less growth inhibition)", "details": "cabozantinib 2 µM; 4 days", "values": [
      {"smiles": "CC(C)N(CCCNC(=O)Nc1ccc(C(C)(C)C)cc1)C[C@H]1O[C@@H](n2ccc3c(N)ncnc32)[C@H](O)[C@@H]1O", "relative cell viability": 1.07},
      {"smiles": "O=C1c2c(O)cc(O)cc2O[C@H](c2cc(O)c(O)c(O)c2)[C@H]1O", "note": "[Dihydromyricetin]", "relative cell viability": 0.985},
      {"smiles": "CC(C)[C@H](O)C(=O)N[C@@H](C)C(=O)N[C@@H]1C(=O)N(C)CCc2ccccc21", "relative cell viability": 1.01},
      {"smiles": "CCN(c1cc(-c2ccc(CN3CCOCC3)cc2)cc(C(=O)NCc2c(C)cc(C)[nH]c2=O)c1C)C1CCOCC1", "relative cell viability": 0.911},
      {"smiles": "CN1CCN(CCCNc2ncc(Cl)c(-c3cc4c(C(=O)NC5CC5)cccc4s3)n2)CC1", "relative cell viability": 1.1},
      {"smiles": "CCNC(=O)CCC/C=C\\C[C@@H]1[C@@H](/C=C/[C@@H](O)CCc2ccccc2)[C@H](O)C[C@@H]1O", "note": "[Bimatoprost]", "relative cell viability": 1.16},
      {"smiles": "C[C@H]1CO[C@@H]2Cn3cc(C(=O)NCc4ccc(F)cc4F)c(=O)c(O)c3C(=O)N12", "relative cell viability": 1.1},
      {"smiles": "Cc1noc(NS(=O)(=O)c2ccc(N)cc2)c1C", "note": "[Sulfisoxazole]", "relative cell viability": 1.01},
      {"smiles": "CCOc1nc2cccc(C(=O)OCc3oc(=O)oc3C)c2n1Cc1ccc(-c2ccccc2-c2noc(=O)[nH]2)cc1", "note": "[Azilsartan Medoxomil]", "relative cell viability": 1.22},
      {"smiles": "O=C(Nc1ncc(SCCN2CCCC2)s1)[C@]1(c2ccc(S(=O)(=O)C3CC3)cc2)C[C@H]1C1CCCCC1", "relative cell viability": 0.963},
      {"smiles": "CCOc1cc(C(=O)N2CCC(N3CCN(C)CC3)CC2)ccc1Nc1ncc2c(n1)N(C1CCCC1)c1ccccc1C(=O)N2C", "relative cell viability": 0.703},
      {"smiles": "CC(C=CC1(O)C(C)=CC(=O)CC1(C)C)=CC(=O)O", "note": "(stereo not drawn) [Abscisic Acid (Dormin)]", "relative cell viability": 1.08},
      {"smiles": "O=c1c2ccccc2oc2ccccc12", "note": "[Xanthone]", "relative cell viability": 1.08},
      {"smiles": "Cc1cc(F)c(Nc2ncnc3cc(OCc4ccccc4)ccc23)cc1O", "relative cell viability": 1.05},
      {"smiles": "O=NO", "note": "[Sodium Nitrite]", "relative cell viability": 1.09},
      {"smiles": "CCc1c(C(=O)NCCc2ccc(N3CCCCC3)cc2)[nH]c2ccc(Cl)cc12", "relative cell viability": 0.997},
      {"smiles": "CC(C)(C#N)c1cc(Cn2cncn2)cc(C(C)(C)C#N)c1", "note": "[Anastrozole]", "relative cell viability": 1.1},
      {"smiles": "C/C(O)=C(\\C#N)C(=O)Nc1ccc(C(F)(F)F)cc1", "note": "[Teriflunomide]", "relative cell viability": 0.922},
      {"smiles": "CC[C@H](c1ccc(O)cc1)[C@@H](CC)c1ccc(O)cc1", "note": "[Hexestrol]", "relative cell viability": 1.19},
      {"smiles": "CC(C(=O)O)c1ccc2c(c1)CC(=O)c1ccccc1S2", "note": "(stereo not drawn) [Zaltoprofen]", "relative cell viability": 1.17},
      {"smiles": "CSc1cccc(Nc2ncc3cc(-c4c(Cl)cccc4Cl)c(=O)n(C)c3n2)c1", "relative cell viability": 0.748},
      {"smiles": "OCC(CO)N[C@H]1C[C@](O)(CO)[C@@H](O)[C@H](O)[C@H]1O", "note": "[Voglibose]", "relative cell viability": 1.28},
      {"smiles": "Nc1nc(O)c2ncn(CCC(CO)CO)c2n1", "note": "[Penciclovir]", "relative cell viability": 1.08}
    ]}
  ]
}
